Inconclusive results are not listed. A call without a number means that no potency is given here. Values without a mark were called inactive. Calls of active or inactive are those of the source. The call rests on the fitted dose curve; in most records, active means well fitted inhibition curve with a large enough effect; inconclusive means small, poorly fitted or top-dose-only effect; inactive means flat fitted curve, though single readings scatter.
Tests used:
[1] = qHTS profiling for inhibitors of Plasmodium falciparum proliferation (AID 504749); further: nearly all actives have a fitted effect of over 60% in size; settings: P. falciparum in erythrocytes, SYBR Green DNA, 72 h
In short: (§1)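 SYBR Green fluorescence of parasite DNA, read after lysis and overnight dark incubation, measured growth over 72 h in erythrocyte culture at 0.3% parasitemia and 2.5% hematocrit. Data normalised to DMSO and 0.29 uM artemisinin, with plate-drift correction.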

3D7 = assay: as above; settings: P. falciparum in erythrocytes, SYBR Green DNA, 72 h; series mostly up to 28.7 µM
In short: as §1

7G8 = assay: as above; settings: P. falciparum in erythrocytes, SYBR Green DNA, 72 h; series mostly up to 28.7 µM
In short: as §1

AS120 = assay: as above; settings: P. falciparum in erythrocytes, SYBR Green DNA, 72 h; series mostly up to 28.7 µM
In short: as §1

ATS95 = assay: as above; settings: P. falciparum in erythrocytes, SYBR Green DNA, 72 h; series mostly up to 28.7 µM
In short: as §1

C2A = assay: as above; settings: P. falciparum in erythrocytes, SYBR Green DNA, 72 h; series mostly up to 28.7 µM
In short: as §1

CP185 = assay: as above; settings: P. falciparum in erythrocytes, SYBR Green DNA, 72 h; series mostly up to 28.7 µM
In short: as §1

AA1029 = assay: as above; settings: P. falciparum in erythrocytes, SYBR Green DNA, 72 h; series mostly up to 28.7 µM
In short: as §1

ATS189 = assay: as above; settings: P. falciparum in erythrocytes, SYBR Green DNA, 72 h; series mostly up to 28.7 µM
In short: as §1

[2] = at 28.7 µM (top of the series), parasite line A
[3] = at 28.7 µM (top of the series), parasite line B
Potency means the concentration at half of the fitted maximal effect.

| SMILES | Potency ([1]; parasite line A) | Potency (3D7) | Potency (7G8) | Potency (AS120) | Potency (ATS95) | Potency (C2A) | Potency (CP185) | activity, negative = inhibition [1, 2] | activity, negative = inhibition [1, 3] | Potency (AA1029) | Potency (ATS189) | activity, negative = inhibition ([1]; at 12.8 µM (top of the series), parasite line A) | activity, negative = inhibition ([1]; at 12.8 µM (top of the series), parasite line B) |
| --- | --- | --- | --- | --- | --- | --- | --- | --- | --- | --- | --- | --- | --- |
| CCCCOc1ccc(CC(=O)NO)cc1 | 1.12 µM (active) | 0.562 µM (active) | 1.78 µM (active) | 3.55 µM (active) | 3.55 µM (active) | 1.58 µM (active) | 3.98 µM (active) |  |  |  |  |  |  |
| COc1ccc(-c2ccc3cc(C(=O)O)ccc3c2)cc1C12CC3CC(CC(C3)C1)C2 |  | inactive |  | inactive |  | inactive | inactive | 6.34% | 6.13% | inactive | inactive |  |  |
| COc1cnc(NS(=O)(=O)c2ccc(N)cc2)nc1 |  | inactive | inactive | inactive | inactive | inactive | inactive |  |  | inactive | inactive | 3.37% | 2.7% |
| COc1ccc(C(=O)CC(=O)c2ccc(C(C)(C)C)cc2)cc1 |  | inactive |  | inactive | inactive | inactive | inactive | 0.965% |  | inactive | inactive |  |  |
| O=c1cc(O)c(Cl)c[nH]1 |  | inactive | inactive | inactive | inactive | inactive | inactive | -6.01% | 8.72% | inactive | inactive |  |  |
